About 79,000 compounds went through this panel and 15% of them were active in at least one assay; those are over-represented in the sample as a whole. Active and inactive are the calls of the source. Rule as the data show it: active = growth inhibition above about 70%; inactive = the rest.
Tests used:
[1] = NCI Yeast Anticancer Drug Screen. Data for the rad52 strain (AID 147);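 also: 0% = growth of vehicle-treated control cultures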; details: S. cerevisiae rad52 mutant growth inhibition, stronger effect = higher value
Outline: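 Growth of repair-deficient yeast cells was compared between compound-treated and vehicle-treated cultures to give percent inhibition.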

[2] = NCI Yeast Anticancer Drug Screen. Data for the wt1 strain (AID 149);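 also: 0% = growth of vehicle-treated wt1 cultures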; details: S. cerevisiae wt1 strain (SPY 50644) growth inhibition, stronger effect = higher value
Outline: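 The wt1 strain was treated with compounds, and growth was compared with vehicle-treated cultures to give inhibition.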

[3] = NCI Yeast Anticancer Drug Screen. Data for the rad50EPP+ strain (AID 151);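 also: 0% = growth of vehicle-treated control cultures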; details: S. cerevisiae rad50 mutant strain, stronger effect = higher value
Outline: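 Measured: growth inhibition of rad50EPP+ yeast. Reference: vehicle-treated controls. Screen uses strains with defined genetic alterations in DNA damage repair or cell cycle control.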

[4] = NCI Yeast Anticancer Drug Screen. Data for the mgt1 strain (AID 153); details: S. cerevisiae mgt1 mutant growth inhibition, stronger effect = higher value
Outline: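 Compounds were applied to mgt1 mutant yeast, and growth was then compared against vehicle-treated control cultures to give percent inhibition.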

[5] = NCI Yeast Anticancer Drug Screen. Data for the rad50 strain (AID 155);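 also: 0% = growth of vehicle-only cultures of the same strain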; details: S. cerevisiae rad50 strain growth inhibition, stronger effect = higher value
Outline: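 Cells are treated with compound, grown, and their growth is then scored against vehicle-only cultures of the same repair-deficient yeast strain.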

[6] = NCI Yeast Anticancer Drug Screen. Data for the mec2-1 strain (AID 157); details: S. cerevisiae mec2-1 strain, stronger effect = higher value
Outline: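 Compounds were applied to mec2-1 yeast cells. Their growth was then compared with that of vehicle-treated cultures to give growth inhibition.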

[7] = NCI Yeast Anticancer Drug Screen. Data for the rad14 strain (AID 159);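 also: 0% = growth of vehicle-treated control cultures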; details: S. cerevisiae rad14 strain growth inhibition, stronger effect = higher value
Outline: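 Readout: yeast growth inhibition, referenced to vehicle-only cultures. Strain bears a defined alteration in DNA damage repair.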

[8] = NCI Yeast Anticancer Drug Screen. Data for the sgs1 mgt1 strain (AID 161);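 also: 0% = growth of cultures given vehicle only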; details: S. cerevisiae sgs1 mgt1 strain, stronger effect = higher value
Outline: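 Growth of a repair-deficient yeast mutant was monitored after compound treatment and expressed as inhibition relative to vehicle-treated cultures.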

[9] = NCI Yeast Anticancer Drug Screen. Data for the CLN2oe strain (AID 163);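 also: 0% = growth of vehicle-only control cultures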; details: S. cerevisiae CLN2oe strain, stronger effect = higher value
Outline: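 Cells of an engineered yeast line with disturbed cell-cycle regulation are treated with compound. Inhibition of growth is then calculated relative to the vehicle-treated reference.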

[10] = NCI Yeast Anticancer Drug Screen. Data for the cln2 rad14 strain (AID 165);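 also: 0% = growth equal to vehicle treated cultures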; details: S. cerevisiae cln2 rad14 strain, stronger effect = higher value
Outline: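 Strain: cln2 rad14 yeast, altered in cell cycle control and DNA damage repair. Read-out: growth inhibition vs vehicle.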

[11] = NCI Yeast Anticancer Drug Screen. Data for the bub3 strain (AID 167); details: S. cerevisiae bub3 mutant strain, stronger effect = higher value
Outline: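 Part of a panel of yeast mutants defective in DNA damage repair or cell cycle regulation. Each strain is grown with compound, and inhibition is calculated relative to solvent-treated cultures.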

[12] = NCI Yeast Anticancer Drug Screen. Data for the wt2 strain (AID 169);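 also: 0% = growth of vehicle-treated yeast cultures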; details: S. cerevisiae wt2 strain growth inhibition, stronger effect = higher value
Outline: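 Growth of compound-treated yeast is measured and expressed as inhibition relative to vehicle-only controls.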

[13] = NCI Yeast Anticancer Drug Screen. Data for the mlh1 strain (AID 171);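 also: 0% = growth of vehicle-treated control cultures of the same strain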; details: S. cerevisiae mlh1 strain growth inhibition, stronger effect = higher value
Outline: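 Test agents were incubated with yeast bearing a defined DNA damage repair or cell cycle control alteration; values are growth inhibition normalised to vehicle-treated cultures.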

[14] = NCI Yeast Anticancer Drug Screen. Data for the mlh1 rad18 strain (AID 175); details: S. cerevisiae mlh1 rad18 strain growth inhibition, stronger effect = higher value
Outline: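 A repair-deficient yeast strain is exposed to test compound, and growth is scored relative to vehicle-treated controls.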

[15] = NCI Yeast Anticancer Drug Screen. Data for the rad18 strain (AID 177); details: S. cerevisiae rad18 mutant growth inhibition, stronger effect = higher value
Outline: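 DNA-repair-defective yeast; compound treatment; growth inhibition scored against vehicle.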

[16] = at 5.0 µM (retest, dose inferred, filed as 0.5)
[17] = at 50.0 µM (retest, dose inferred, filed as 5.0)

Measured: growth inhibition

CC(=O)Nc1ccc2c(c1)C(=Nc1ccc(C(=O)O)cc1)c1ccccc1-2
active: [1]; at 100.0 µM 96% | [3]; at 100.0 µM 92% | [4]; at 100.0 µM 91% | [5]; at 50.0 µM 91% | [5]; at 100.0 µM 95% | [6]; at 100.0 µM 78% | [7]; at 100.0 µM 97% | [8]; at 50.0 µM 74% | [11]; at 50.0 µM 91.6% | [12]; at 100.0 µM 93% | [13]; at 100.0 µM 90% | [14]; [17] 73% | [14]; at 50.0 µM 91.1% | [15]; at 33.0 µM 85% | [15]; at 100.0 µM 96%
inactive: [1]; at 1.2 µM -4% | [1]; at 3.7 µM -2% | [1]; at 11.0 µM 4% | [1]; at 33.0 µM 47% | [2]; at 1.2 µM 1% | [2]; at 3.7 µM 6% | [2]; at 11.0 µM 5% | [2]; at 33.0 µM 13% | [2]; at 100.0 µM 51% | [3]; at 1.2 µM 0% | [3]; at 3.7 µM 7% | [3]; at 11.0 µM 28% | [3]; at 33.0 µM 67% | [4]; at 1.2 µM -2% | [4]; at 3.7 µM -5% | [4]; at 11.0 µM -5% | [4]; at 33.0 µM 3% | [5]; at 1.2 µM -1% | [5]; at 3.7 µM 0% | [5]; [16] 6% | [5]; at 11.0 µM 9% | [5]; at 33.0 µM 47% | [5]; [17] 52% | [6]; at 1.2 µM 1% | [6]; at 3.7 µM 4% | [6]; [16] -3% | [6]; at 11.0 µM 9% | [6]; at 33.0 µM 22% | [6]; [17] 57% | [6]; at 50.0 µM 65.8% | [7]; at 1.2 µM -2% | [7]; at 3.7 µM 1% | [7]; at 11.0 µM 5% | [7]; at 33.0 µM 30% | [8]; [16] -15% | [8]; [17] 6% | [9]; at 1.2 µM 1% | [9]; at 3.7 µM -11% | [9]; at 11.0 µM 3% | [9]; at 33.0 µM 14% | [9]; at 100.0 µM 47% | [10]; [16] -8% | [10]; [17] 8% | [10]; at 50.0 µM 43.9% | [11]; at 1.2 µM -2% | [11]; at 3.7 µM -5% | [11]; [16] -7% | [11]; at 11.0 µM 0% | [11]; at 33.0 µM 11% | [11]; [17] 23% | [11]; at 100.0 µM 50% | [12]; at 1.2 µM -2% | [12]; at 3.7 µM -2% | [12]; at 11.0 µM -2% | [12]; at 33.0 µM 9% | [13]; at 1.2 µM -3% | [13]; at 3.7 µM 1% | [13]; at 11.0 µM 2% | [13]; at 33.0 µM 15% | [14]; [16] -7% | [15]; at 1.2 µM 5% | [15]; at 3.7 µM 15% | [15]; at 11.0 µM 47%

CN(C)CCOc1ccc2c(c1)C/C(=C/c1ncc([N+](=O)[O-])n1C)C2=O
active: [1]; at 3.7 µM 70% | [1]; at 11.0 µM 83% | [1]; at 33.0 µM 91% | [1]; at 100.0 µM 90% | [5]; at 33.0 µM 83% | [5]; [17] 75% | [5]; at 50.0 µM 74.3% | [5]; at 100.0 µM 91% | [6]; at 33.0 µM 88% | [6]; [17] 95% | [6]; at 50.0 µM 89.2% | [6]; at 100.0 µM 90% | [7]; at 11.0 µM 81% | [7]; at 33.0 µM 95% | [7]; at 100.0 µM 97% | [8]; [17] 82% | [8]; at 50.0 µM 83.1% | [10]; [17] 74% | [10]; at 50.0 µM 77.9% | [11]; at 50.0 µM 72.9% | [14]; [17] 82% | [14]; at 50.0 µM 89.3% | [15]; at 1.2 µM 83% | [15]; at 3.7 µM 90% | [15]; at 11.0 µM 91% | [15]; at 33.0 µM 94% | [15]; at 100.0 µM 92%
inactive: [1]; at 1.2 µM 50% | [2]; at 1.2 µM 28% | [2]; at 3.7 µM 5% | [2]; at 11.0 µM 20% | [2]; at 33.0 µM 21% | [2]; at 100.0 µM 39% | [3]; at 1.2 µM 22% | [3]; at 3.7 µM 6% | [3]; at 11.0 µM 10% | [3]; at 33.0 µM 35% | [3]; at 100.0 µM 59% | [4]; at 1.2 µM 31% | [4]; at 3.7 µM 36% | [4]; at 11.0 µM 29% | [4]; at 33.0 µM 36% | [4]; at 100.0 µM 62% | [5]; at 1.2 µM 40% | [5]; at 3.7 µM 47% | [5]; [16] 33% | [5]; at 11.0 µM 64% | [6]; at 1.2 µM 31% | [6]; at 3.7 µM 30% | [6]; [16] 30% | [6]; at 11.0 µM 53% | [7]; at 1.2 µM 33% | [7]; at 3.7 µM 51% | [8]; [16] 47% | [9]; at 1.2 µM 26% | [9]; at 3.7 µM 35% | [9]; at 11.0 µM 31% | [9]; at 33.0 µM 27% | [9]; at 100.0 µM 64% | [10]; [16] 13% | [11]; at 1.2 µM 3% | [11]; at 3.7 µM 10% | [11]; [16] 6% | [11]; at 11.0 µM 10% | [11]; at 33.0 µM 20% | [11]; [17] 6% | [11]; at 100.0 µM 59% | [12]; at 1.2 µM -40% | [12]; at 3.7 µM -23% | [12]; at 11.0 µM -30% | [12]; at 33.0 µM -22% | [12]; at 100.0 µM 25% | [13]; at 1.2 µM 31% | [13]; at 3.7 µM 36% | [13]; at 11.0 µM 29% | [13]; at 33.0 µM 36% | [13]; at 100.0 µM 62% | [14]; [16] 53%
